Several values for one entry are separate records, joined by “and”; a condition that tells them apart may be missing. Identical values can stand only once. Inconclusive results are not listed. More than one record can exist for a structure, and the calls need not agree. Activity calls are given as the source filed them. Unless noted, the call rests on the fitted dose curve; in most records, active means well fitted curve in the direction sought with a large enough effect in the repeat runs; inconclusive means weak or mixed curves; inactive means no such curve, though single readings can be large; an effect the other way counts as inactive or inconclusive.

The target in assay [1] is Acetylcholinesterase (Homo sapiens) (UniProt P22303). Nature of the assay: Acetylcholinesterase (AChE) small molecule antagonists: enzyme-based qHTS assay (AID 1347397; calls by dose curve; further: nearly all actives have a fitted effect of over 55% in size; further: potency means the concentration at half of the fitted maximal effect). The settings on record: Potency: AChE enzyme activity inhibition; outcome: AChE enzyme activity inhibition. The method, boiled down:
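In this quantitative HTS, compounds from the Tox21 10K collection were preincubated 30 min at ambient temperature with recombinant human AChE dispensed at 50 mU/mL. Hydrolysis of acetylthiocholine was then followed for 10 min by DTNB colour development.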
On the technique in general: In qHTS, concentration-response curves come from the screen itself.

For assay [2] the target is unchanged. Nature of the assay: Acetylcholinesterase (AChE) small molecule antagonists: fluorescence cell-based qHTS assay (AID 1347398; calls by dose curve; further: nearly all actives have a fitted effect of over 50% in size; further: potency means the concentration at half of the fitted maximal effect). The settings on record: Potency: AChE activity; outcome: AChE activity. The method, boiled down: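 Cells (SH-SY5Y) attached overnight, were dosed with compound or DMSO vehicle for 30 min at 37 C, and then incubated 40 min at room temperature with acetylthiocholine and Thiolite Green; green fluorescence indexed AChE activity.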

The target is the same in assay [3]. Kind of assay: Acetylcholinesterase (AChE) small molecule antagonists: enzyme-based qHTS assay with human liver microsomes (AID 1347399; calls by dose curve; further: nearly all actives have a fitted effect of over 60% in size). The settings on record: Potency: qHTS inhibition; outcome: qHTS inhibition. Summed up: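 Recombinant human AChE (50 mU/mL in the enzyme mix) and human liver microsomes (0.25 mg/mL final) were preincubated with compound and NADPH (0.25 mg/mL final) for 30 min at 37 C. Acetylthiocholine/DTNB was then added; thiocholine was read colorimetrically after 10 min at room temperature.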

The target of assay [4] is Cytochrome P450 2D6 (Homo sapiens) (UniProt P10635). Nature of the assay: Cytochrome P450 Family 2 Subfamily D Member 6 (CYP2D6) small molecule antagonists: luciferase reporter qHTS assay (AID 1671196). Further: nearly all actives have a fitted effect of over 50% in size. Further: potency means the concentration at half of the fitted maximal effect. Summed up:
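CYP2D6 activity was followed as luminescence from its luciferin product after a 1 h NADPH-driven reaction at room temperature. Enzyme-substrate mix and compound were pre-incubated for 10 min, and the signal was read 20 min after adding detection reagent.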

Assay [5] deals with Cytochrome P450 2C19 (Homo sapiens) (UniProt P33261). Nature of the assay: Cytochrome P450 Family 2 Subfamily C Member 19 (CYP2C19) small molecule antagonists: luciferase reporter qHTS assay (AID 1671197). Further: nearly all actives have a fitted effect of over 65% in size. Further: potency means the concentration at half of the fitted maximal effect. The method, boiled down: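 Relative luminescence units recorded 20 min after the detection reagent stopped a 1 h, 37C CYP2C19 reaction on proluciferin substrate, which was started by NADPH regeneration following 10 min room-temperature compound preincubation; ketoconazole positive control.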
Sequence of Cytochrome P450 2C19 (Homo sapiens) (P33261 whole entry, looked up): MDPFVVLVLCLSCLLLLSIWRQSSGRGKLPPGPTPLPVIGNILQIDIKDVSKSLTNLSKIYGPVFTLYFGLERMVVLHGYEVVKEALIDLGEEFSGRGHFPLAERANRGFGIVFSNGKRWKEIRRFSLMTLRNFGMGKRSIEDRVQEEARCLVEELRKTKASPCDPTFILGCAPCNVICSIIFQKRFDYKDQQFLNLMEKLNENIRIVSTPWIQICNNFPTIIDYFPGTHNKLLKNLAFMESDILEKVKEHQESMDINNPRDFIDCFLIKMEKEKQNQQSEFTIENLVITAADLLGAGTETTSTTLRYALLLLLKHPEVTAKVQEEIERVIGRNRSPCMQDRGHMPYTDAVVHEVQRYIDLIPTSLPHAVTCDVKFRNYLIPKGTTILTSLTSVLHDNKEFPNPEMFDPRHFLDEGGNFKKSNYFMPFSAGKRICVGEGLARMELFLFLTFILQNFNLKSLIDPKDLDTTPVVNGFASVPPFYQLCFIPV
On the technique in general: In a reporter assay the amount or activity of a reporter protein is the signal.

The target in assay [6] is Cytochrome P450 2C9 (Homo sapiens) (UniProt P11712). Kind of assay: Cytochrome P450 Family 2 Subfamily C Member 9 (CYP2C9) small molecule antagonists: luciferase reporter qHTS assay (AID 1671198). Further: nearly all actives have a fitted effect of over 50% in size. Further: potency means the concentration at half of the fitted maximal effect. Summed up:
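P450-Glo proluciferin substrate with CYP2C9 enzyme; 10 min RT preincubation, then NADPH regeneration 1 h at 37C; luciferin detection reagent 20 min RT, luminescence in relative luminescence units.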

In assay [7] the target is Cytochrome P450 1A2 (Homo sapiens) (UniProt P05177). Nature of the assay: Cytochrome P450 Family 1 Subfamily A Member 2 (CYP1A2) small molecule antagonists: luciferase reporter qHTS assay (AID 1671199). Further: nearly all actives have a fitted effect of over 50% in size. Further: potency means the concentration at half of the fitted maximal effect. The method, boiled down: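 Luminescence from luciferin formed by CYP1A2 from a proluciferin substrate, read 20 min after detection reagent. Compound was pre-incubated 10 min with enzyme-substrate, and reaction started with NADPH regeneration solution for 1 h at room temperature; furafylline control.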
Sequence of Cytochrome P450 1A2 (Homo sapiens) (P05177 whole entry, looked up): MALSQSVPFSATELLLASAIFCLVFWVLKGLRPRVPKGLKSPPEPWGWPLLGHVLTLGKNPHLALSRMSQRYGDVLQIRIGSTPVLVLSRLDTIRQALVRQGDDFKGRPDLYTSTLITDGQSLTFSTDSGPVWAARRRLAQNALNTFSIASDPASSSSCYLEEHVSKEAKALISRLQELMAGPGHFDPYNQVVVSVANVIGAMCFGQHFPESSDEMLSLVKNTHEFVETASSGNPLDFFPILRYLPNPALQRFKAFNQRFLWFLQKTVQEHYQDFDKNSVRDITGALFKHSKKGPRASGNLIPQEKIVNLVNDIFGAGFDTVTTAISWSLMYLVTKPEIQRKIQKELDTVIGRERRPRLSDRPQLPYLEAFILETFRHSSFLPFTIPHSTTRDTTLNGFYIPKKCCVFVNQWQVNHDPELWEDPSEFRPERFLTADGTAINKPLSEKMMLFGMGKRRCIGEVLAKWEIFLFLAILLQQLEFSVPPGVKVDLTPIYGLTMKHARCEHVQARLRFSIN

The target of assay [8] is Voltage-gated inwardly rectifying potassium channel KCNH2 (Homo sapiens) (UniProt Q12809). Kind of assay: Human Ether-a-go-go-Related Gene (hERG) channel small molecule antagonists: fluorescence cell-based qHTS assay (AID 1671200). The method, boiled down:
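Thallium served as the potassium surrogate; its influx into dye-loaded U2OS cells carrying the channel was measured by fluorescence over 2 min.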
A general note: The hERG channel carries a current that helps repolarise heart muscle cells.

Assay [9] deals with Cytochrome P450 3A4 (Homo sapiens) (UniProt P08684). Nature of the assay: Cytochrome P450 Family 3 Subfamily A Member 4 (CYP3A4) small molecule antagonists: luciferase reporter qHTS assay (AID 1671201). The method, boiled down: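 Relative luminescence units after 20 min with luciferin detection reagent served as read-out. Beforehand, CYP3A4 turned over a proluciferin substrate for 1 h at room temperature with NADPH regeneration, following 10 min compound preincubation.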
Sequence of Cytochrome P450 3A4 (Homo sapiens) (P08684 whole entry, looked up): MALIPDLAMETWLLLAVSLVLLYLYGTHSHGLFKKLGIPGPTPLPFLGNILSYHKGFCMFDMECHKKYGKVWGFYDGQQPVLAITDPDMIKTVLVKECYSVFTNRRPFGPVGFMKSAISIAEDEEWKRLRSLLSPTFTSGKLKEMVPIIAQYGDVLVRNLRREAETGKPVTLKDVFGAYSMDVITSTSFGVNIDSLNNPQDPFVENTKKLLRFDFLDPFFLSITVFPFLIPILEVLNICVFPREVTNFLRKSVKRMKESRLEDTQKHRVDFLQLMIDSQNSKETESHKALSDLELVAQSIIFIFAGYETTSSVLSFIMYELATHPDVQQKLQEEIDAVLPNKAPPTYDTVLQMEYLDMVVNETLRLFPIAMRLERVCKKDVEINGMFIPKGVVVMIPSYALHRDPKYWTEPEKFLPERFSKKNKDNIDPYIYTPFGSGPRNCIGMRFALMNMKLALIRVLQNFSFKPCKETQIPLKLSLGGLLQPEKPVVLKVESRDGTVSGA

Sequence of Voltage-gated inwardly rectifying potassium channel KCNH2 (Homo sapiens) (Q12809 whole entry, looked up): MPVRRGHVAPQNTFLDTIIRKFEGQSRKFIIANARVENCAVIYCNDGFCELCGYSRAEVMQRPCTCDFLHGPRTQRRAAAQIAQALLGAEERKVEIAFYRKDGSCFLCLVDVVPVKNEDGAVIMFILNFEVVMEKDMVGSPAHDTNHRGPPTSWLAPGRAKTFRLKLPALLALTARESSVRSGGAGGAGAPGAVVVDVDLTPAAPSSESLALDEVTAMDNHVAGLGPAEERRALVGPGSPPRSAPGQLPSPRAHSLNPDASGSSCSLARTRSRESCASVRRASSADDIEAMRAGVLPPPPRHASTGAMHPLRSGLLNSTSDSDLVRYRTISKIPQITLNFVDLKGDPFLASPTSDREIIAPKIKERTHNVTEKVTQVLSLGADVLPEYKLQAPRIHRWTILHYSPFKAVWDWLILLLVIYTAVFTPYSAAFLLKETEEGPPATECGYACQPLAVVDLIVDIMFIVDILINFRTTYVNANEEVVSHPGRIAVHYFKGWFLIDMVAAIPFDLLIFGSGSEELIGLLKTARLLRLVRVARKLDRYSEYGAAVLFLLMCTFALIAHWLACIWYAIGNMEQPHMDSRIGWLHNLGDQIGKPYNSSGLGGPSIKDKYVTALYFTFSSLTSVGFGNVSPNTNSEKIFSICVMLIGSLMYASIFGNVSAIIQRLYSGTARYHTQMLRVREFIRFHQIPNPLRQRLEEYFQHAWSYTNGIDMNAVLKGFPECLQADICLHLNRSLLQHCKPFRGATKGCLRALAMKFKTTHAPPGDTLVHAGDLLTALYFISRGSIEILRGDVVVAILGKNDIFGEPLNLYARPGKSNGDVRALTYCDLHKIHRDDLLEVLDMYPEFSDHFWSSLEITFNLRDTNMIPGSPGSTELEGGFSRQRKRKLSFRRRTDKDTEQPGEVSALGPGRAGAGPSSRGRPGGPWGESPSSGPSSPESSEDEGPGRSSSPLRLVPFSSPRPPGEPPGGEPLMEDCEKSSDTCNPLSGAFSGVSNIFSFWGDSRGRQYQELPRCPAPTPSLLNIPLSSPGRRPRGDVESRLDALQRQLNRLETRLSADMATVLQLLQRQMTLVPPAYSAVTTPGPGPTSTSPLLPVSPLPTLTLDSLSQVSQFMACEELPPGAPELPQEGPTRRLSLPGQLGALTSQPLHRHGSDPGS
Sequence of Cytochrome P450 2D6 (Homo sapiens) (P10635 whole entry, looked up): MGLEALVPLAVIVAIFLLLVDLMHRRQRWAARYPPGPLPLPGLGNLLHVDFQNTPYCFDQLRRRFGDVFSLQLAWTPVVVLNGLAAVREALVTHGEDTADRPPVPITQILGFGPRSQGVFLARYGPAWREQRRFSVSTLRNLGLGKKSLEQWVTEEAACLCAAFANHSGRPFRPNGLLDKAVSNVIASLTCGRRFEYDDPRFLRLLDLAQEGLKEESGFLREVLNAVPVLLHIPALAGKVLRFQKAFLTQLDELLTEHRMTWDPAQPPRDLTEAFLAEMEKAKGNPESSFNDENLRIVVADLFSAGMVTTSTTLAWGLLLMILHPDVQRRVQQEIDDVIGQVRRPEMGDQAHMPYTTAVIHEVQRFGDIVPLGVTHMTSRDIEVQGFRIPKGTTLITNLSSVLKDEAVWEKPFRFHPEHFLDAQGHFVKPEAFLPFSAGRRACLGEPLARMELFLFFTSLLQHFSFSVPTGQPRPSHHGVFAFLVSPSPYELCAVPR
Sequence of Acetylcholinesterase (Homo sapiens) (P22303 whole entry, looked up): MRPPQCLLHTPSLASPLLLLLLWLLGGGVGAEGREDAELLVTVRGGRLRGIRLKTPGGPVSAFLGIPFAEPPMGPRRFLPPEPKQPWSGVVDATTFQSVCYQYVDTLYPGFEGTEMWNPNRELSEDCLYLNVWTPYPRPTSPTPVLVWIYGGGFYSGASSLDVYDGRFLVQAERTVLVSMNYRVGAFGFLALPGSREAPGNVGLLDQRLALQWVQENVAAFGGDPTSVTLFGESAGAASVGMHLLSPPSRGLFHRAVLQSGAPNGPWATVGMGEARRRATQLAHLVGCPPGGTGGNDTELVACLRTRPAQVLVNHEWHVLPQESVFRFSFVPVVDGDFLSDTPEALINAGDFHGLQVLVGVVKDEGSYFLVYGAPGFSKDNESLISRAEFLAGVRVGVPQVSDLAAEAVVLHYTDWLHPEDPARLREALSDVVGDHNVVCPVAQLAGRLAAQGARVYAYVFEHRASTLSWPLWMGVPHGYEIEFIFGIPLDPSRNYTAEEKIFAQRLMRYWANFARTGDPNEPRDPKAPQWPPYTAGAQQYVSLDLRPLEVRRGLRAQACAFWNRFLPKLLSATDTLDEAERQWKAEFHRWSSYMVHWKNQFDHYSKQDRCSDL
Sequence of Cytochrome P450 2C9 (Homo sapiens) (P11712 whole entry, looked up): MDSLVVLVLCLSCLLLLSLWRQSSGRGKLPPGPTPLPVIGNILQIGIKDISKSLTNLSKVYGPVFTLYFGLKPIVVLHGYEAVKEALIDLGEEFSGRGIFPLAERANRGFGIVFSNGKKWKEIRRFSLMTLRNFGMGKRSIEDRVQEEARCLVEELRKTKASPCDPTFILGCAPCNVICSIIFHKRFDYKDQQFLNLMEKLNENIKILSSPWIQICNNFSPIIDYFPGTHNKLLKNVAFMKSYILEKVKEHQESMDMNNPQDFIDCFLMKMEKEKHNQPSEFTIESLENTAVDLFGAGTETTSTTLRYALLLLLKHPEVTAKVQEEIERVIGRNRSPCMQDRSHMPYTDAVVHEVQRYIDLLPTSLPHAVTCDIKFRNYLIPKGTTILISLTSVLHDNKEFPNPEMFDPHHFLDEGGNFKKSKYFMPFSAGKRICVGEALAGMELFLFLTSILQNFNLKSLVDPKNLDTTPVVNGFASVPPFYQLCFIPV

For `C[C@H](N)[C@H](O)c1ccc(O)c(O)c1`, the Potency result in assay [1], in assay [3], in [4], in [5], in assay [6] and in assay [7] was “inactive” each time. For the same molecule, the Potency result in assay [8] and in assay [9] was “inactive” each time. In addition, in assay [2], the Potency is 0.776 µM (active).

As for `NNCCO`, the Potency result in [1], in assay [2], in [3], in [4], in assay [5] and in [6] was “inactive” throughout. For the same molecule, the Potency entry in assay [7], in [8] and in assay [9] was “inactive” in each case.

For `CC(C)(C#N)C(C)(C)C#N`, the Potency entry in assay [1], in [2], in [3], in assay [4], in assay [5] and in assay [6] was “inactive” in each case. Moreover, the Potency result in assay [8] and in [9] was “inactive” in each case.

Regarding `CCCC(C)(COC(N)=O)COC(=O)NC(C)C` (centres undefined), the Potency result in assay [1], in [2], in [3], in [4], in assay [6] and in assay [7] was “inactive” in each case. The Potency result in assay [8] and in assay [9] was “inactive” each time. In assay [5], the Potency is 20 µM (active) and 8.71 µM (active).

As for `Cc1nnc(-c2ccccc2)c(=O)n1N`, the Potency result in assay [1], in [2], in assay [3], in assay [4], in assay [5] and in [8] was “inactive” each time. Besides, the Potency result in assay [9] is “inactive”. For the same molecule, in [7], the Potency is 35.6 µM (active).

`CC(Oc1cc(Cl)c(Cl)cc1Cl)C(=O)O` (centres undefined): the Potency entry in [1], in assay [2], in assay [3], in assay [4], in assay [5] and in assay [8] was “inactive” throughout. In addition, the Potency result in [9] is “inactive”. Also, in assay [6], the Potency was 31.8 µM (active).

On to `ClCc1ccccc1Cl`, for which the Potency entry in assay [1], in assay [2], in [3], in [4], in assay [5] and in [6] was “inactive” each time. Further, the Potency result in [8] and in assay [9] was “inactive” throughout.

Take `CCCCC#N`: the Potency entry in assay [1], in assay [2], in assay [3], in assay [4], in assay [6] and in assay [7] was “inactive” each time. Also, the Potency entry in [8] and in assay [9] was “inactive” throughout.

For `CCCC[N+](CCCC)(CCCC)CCCC`, the Potency entry in [1], in [2], in assay [3], in assay [5], in assay [6] and in assay [7] was “inactive” in each case. For the same molecule, in assay [9], the Potency entry was “inactive”. For the same molecule, in assay [4], the Potency is 8.9 nM (active).

As to `Cc1ccc2c(C)cccc2c1`, the Potency result in assay [1], in [2], in assay [3], in [4], in assay [5] and in assay [6] was “inactive” in each case. The Potency result in assay [7], in [8] and in [9] was “inactive” in each case.

Turning to `CC(C)c1ccc(NC(=O)N(C)C)cc1`, the Potency entry in assay [1], in [2], in [3], in [4], in [8] and in [9] was “inactive” throughout. The Potency in assay [5] is 31.7 µM (active); in assay [7] it was 15.9 µM (active).

`Nc1cc(Cl)cc(C(=O)O)c1Cl`: the Potency result in [1], in [2], in assay [3], in assay [5], in assay [8] and in assay [9] was “inactive” each time. In addition, the Potency in assay [4] was 39.6 µM (active) and inactive.

Turning to `CCCCCCCCP(=O)(O)O`, the Potency entry in assay [1], in [2], in [3], in assay [4], in assay [5] and in assay [6] was “inactive” in each case. The Potency result in assay [8] and in [9] was “inactive” each time.

With `CC(C)(c1ccccc1)c1cc(-n2nc3ccccc3n2)c(O)c(C(C)(C)c2ccccc2)c1`, the Potency entry in assay [1], in assay [2], in assay [3], in assay [4], in assay [5] and in assay [6] was “inactive” each time. In addition, the Potency result in assay [8] and in assay [9] was “inactive” throughout.

Regarding `COC(=O)C1(O)c2ccccc2-c2ccccc21`, the Potency result in assay [1], in assay [2], in assay [3] and in [4] was “inactive” throughout. Further, the Potency is 79.6 µM (active) in [5] and 25.2 µM (active) in assay [7].

`CCSCc1ccccc1OC(=O)NC`: the figures for the Potency in assay [1], in assay [2] and in assay [7] were 20 µM (active), 22.4 µM (active) and 63.3 µM (active), respectively. In addition, the Potency result in assay [3], in assay [4], in assay [5], in assay [8] and in [9] was “inactive” in each case.

Consider `CCOP(=S)(S)OCC`, for which the Potency result in [1], in [3], in assay [4], in assay [8] and in assay [9] was “inactive” in each case. Moreover, the Potency is 42.1 µM (active) in assay [2], 33.4 µM (active) in assay [5] and 21.1 µM (active) in assay [6].

Turning to `C=C(C)C(=O)OCCCCOC(=O)C(=C)C`, the Potency entry in assay [1], in [2], in assay [3], in assay [4], in assay [8] and in assay [9] was “inactive” in each case. In addition, the Potency in [5] was 7.96 µM (active); in assay [6] it was 39.9 µM (active); in assay [7], 25.2 µM (active).

On to `Clc1ccccc1`, for which the Potency entry in assay [1], in [2], in [4], in assay [5], in assay [6] and in [7] was “inactive” each time. For the same molecule, the Potency entry in assay [8] and in [9] was “inactive” each time.
